High-throughput results (PubChem BioAssay)
Mcl1 Bid PPI = Mcl-1/Bid binding inhibitors, primary screen, biochemical, TR-FRET, 1536-well | TR-FRET Mcl-1/Bid-Dy647 peptide binding | inhibition, % at 21.7 µM | Induced myeloid leukemia cell differentiation protein Mcl-1 (Homo sapiens), Q07820 | AID 1021, 2008 | 220,000 compounds, 0.97% hits;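 active = compounds that cut the binding signal by more than half at the single screening dose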;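 also: His-tagged Mcl-1 with europium anti-His antibody binding Bid BH3 peptide; 0% = Mcl-1 plus peptide wells and 100% = peptide-only wells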
BCLXL inh = inhibitors of human Bcl-xL, primary screen, biochemical, fluorescence polarization, HTS; 320,000 compounds, 0.7% hits; GST-Bcl-xL / FITC-Bim BH3 peptide fluorescence polarization; inhibition, % at 10.9 µM; Bcl-2-like protein 1 (Homo sapiens), Q07817; AID 2129, 2009;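 active = inhibition above the mean of all tested compounds plus 3 SD, cutoff set per campaign, cut at about 30% in these data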;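 also: 0% = DMSO wells and 100% = unlabeled Bim-BH3 peptide competitor; inhibitors lower millipolarization by displacing the labeled peptide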
Target sequence (Q07817 whole entry, looked up): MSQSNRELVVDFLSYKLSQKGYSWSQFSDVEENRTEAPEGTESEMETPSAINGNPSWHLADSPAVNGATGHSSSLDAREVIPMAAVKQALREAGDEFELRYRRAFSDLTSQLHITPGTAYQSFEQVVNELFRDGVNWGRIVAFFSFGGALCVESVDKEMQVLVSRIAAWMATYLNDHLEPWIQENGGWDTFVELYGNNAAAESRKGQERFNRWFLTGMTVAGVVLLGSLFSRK
GLD-1 RNA inh = GLD-1/TGE RNA complex disruptors, primary screen, biochemical, fluorescence polarization; Female germline-specific tumor suppressor gld-1 (Caenorhabditis elegans), Q17339; purified GLD-1 + fluorescein TGE RNA; inhibition, % at 5.96 µM; 320,000 compounds, 0.44% hits; AID 2280, 2010;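 active = percent inhibition above a per-plate cutoff, the plate mean of test compounds plus 3 SD, cut at about 30% in these data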;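 also: 0% = DMSO wells with GLD-1 and probe and 100% = wells lacking GLD-1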
Target sequence (Q17339 whole entry, looked up): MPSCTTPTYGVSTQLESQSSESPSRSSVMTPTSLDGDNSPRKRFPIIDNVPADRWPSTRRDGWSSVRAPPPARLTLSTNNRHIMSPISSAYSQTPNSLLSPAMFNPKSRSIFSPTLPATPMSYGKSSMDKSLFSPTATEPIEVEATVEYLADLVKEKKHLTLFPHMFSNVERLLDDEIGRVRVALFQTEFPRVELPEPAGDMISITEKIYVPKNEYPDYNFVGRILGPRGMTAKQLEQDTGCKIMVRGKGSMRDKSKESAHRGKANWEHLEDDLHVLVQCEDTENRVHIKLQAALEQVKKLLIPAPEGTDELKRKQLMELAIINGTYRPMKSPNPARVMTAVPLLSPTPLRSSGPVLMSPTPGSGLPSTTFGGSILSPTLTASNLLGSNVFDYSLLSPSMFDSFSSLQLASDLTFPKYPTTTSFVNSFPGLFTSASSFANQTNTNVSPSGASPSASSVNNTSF
Bim-Mcl-1 = inhibitors of Bim peptide binding to Mcl-1, primary screen, biochemical, bead-based flow cytometry, multiplex | Induced myeloid leukemia cell differentiation protein Mcl-1 (Homo sapiens), Q07820 | Bim peptide-Mcl-1 binding | inhibition, % at 10 µM | 190,000 compounds, 0.1% hits; in the data active = inhibition above about 40%;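 also: 0% = no compound tracer wells and 100% = peptide blocker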
Mcl1 Noxa PPI = Mcl-1/Noxa binding inhibitors, primary screen, biochemical, TR-FRET, 1536-well | Induced myeloid leukemia cell differentiation protein Mcl-1 (Homo sapiens), Q07820 | TR-FRET Mcl-1/Noxa peptide binding, 2 h | inhibition, % at 21.7 µM | 220,000 compounds, 1.5% hits | AID 1022, 2008;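 active = compounds that cut the protein-peptide binding signal by more than 50% relative to plate controls in a single-dose test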;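 also: His-tagged Mcl-1 with rhodamine Noxa BH3 peptide and terbium anti-His antibody; 0% = Mcl-1 plus Noxa peptide wells and 100% = peptide-only wells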
MCL1-BIM inh = inhibitors of MCL1 binding to BIM-BH3, primary screen, biochemical, fluorescence polarization | GST-MCL1 / FITC-Bim-BH3 fluorescence polarization | inhibition, % at 10.9 µM | 320,000 compounds, 0.68% hits | Induced myeloid leukemia cell differentiation protein Mcl-1 (Homo sapiens), Q07820 | AID 2057, 2009;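 active = inhibition above the mean inhibition of all tested compounds plus 3 SD, set per campaign, cut at about 40% in these data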;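 also: 0% = DMSO wells and 100% = unlabeled Bim-BH3 peptide control; higher means more loss of mP so more displacement of Bim peptide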
An asterisk follows results filed as active; . = no result given. This is a sample that favours compounds with a hit; in the whole collection about 2.3% have one here.

SMILES | Mcl1 Bid PPI | BCLXL inh | GLD-1 RNA inh | Bim-Mcl-1 | Mcl1 Noxa PPI | MCL1-BIM inh
Cc1cc2nc(-c3ccc4c(c3)CCC4)ccn2n1 | -7 | -5 | 3 | 0 | -2 | 0
COc1ccccc1OC(=O)Nc1ccc(Cl)cc1 | . | 48* | 11 | . | . | 47*
CCOC(=O)COc1ccc2ccccc2c1/C=C/[N+](=O)[O-] | 15 | 4 | 6 | -6 | 19 | 8
CN(C)S(=O)(=O)c1ccc(NC(=O)CN2C(=O)NC(Cc3ccccc3)C2=O)cc1 (configuration not stated) | . | -2 | -2 | . | . | 5
O=C1C=C(O)c2cccc(O)c2C1=O | -78 | 12 | 8 | . | 60* | 13
COC(=O)c1ccc(/C=C(\C#N)c2nc3ccccc3s2)cc1 | 59* | -33 | -85 | 0 | 59* | -67
O=C(COc1ncnc2cc([N+](=O)[O-])ccc12)NCc1ccc2c(c1)OCO2 | 12 | 3 | 8 | 6 | 60* | 9
CCOC(=O)N1CCN(S(=O)(=O)c2ccc(Cl)cc2)CC1 | . | -1 | 2 | . | . | -2
COCCn1c(N)c(C(=S)NC(=O)c2cccs2)c(=O)[nH]c1=O | -6 | 11 | 3 | . | 70* | 7
O=C(Nc1ccccn1)c1ccc([N+](=O)[O-])cc1Cl | 94* | 2 | 0 | -3 | 2 | -2
O=C(O)c1cccc(-n2cccc2/C=C2/NC(=O)N(c3ccc(Cl)cc3)C2=O)c1 | 98* | . | . | 6 | 113* | .
COc1ccc(/C=N/NC(=O)c2nn(-c3ccc(C)c(C)c3)c(=O)c3ccccc23)cc1 | 5 | -5 | 3 | -3 | 5 | 1
CCOc1ccc(S(=O)(=O)N2CCCCC2)cc1NC(=O)Cc1ccsc1 | . | 3 | 0 | . | . | -3
COc1cc(OC)cc(C(=O)NCC(=O)N2CCCCC2)c1 | 63* | -4 | -1 | 0 | 13 | -3
Cc1cc(C)c2nc(NNC(=O)c3cc(=O)c4ccccc4o3)sc2c1 | -44 | 2 | -1 | 2 | 65* | -1
O=C(O)c1cccc2c1C(=O)c1ccccc1C2=O | -6 | 6 | 6 | 0 | 8 | -2
CCN1/C(=C/C=C/C=C/C=C/c2sc3ccccc3[n+]2CC)Sc2ccccc21 | . | 7 | -131 | . | . | 8
Cc1ccc(C)c(-n2c(-c3ccc(Br)cc3)csc2=NC(=O)c2ccccc2F)c1 | -11 | 2 | -3 | . | -80 | -1
Cc1ccccc1NC(=O)C1Cc2ccccc2C(=O)O1 (configuration not stated) | -9 | 0 | -7 | 1 | -9 | -3
CC(C)N1CCc2c(sc(NC(=O)c3cc4cc([N+](=O)[O-])ccc4s3)c2C(N)=O)C1 | 35 | . | . | 1 | 76* | .
CCOC(=O)c1c(C)oc2c1c(C=NCCC(=O)O)c(O)c1ccccc12 | -29 | 22 | -2 | -1 | 20 | 18
CCOC(=O)C1=C(COC(=O)Cc2ccc(Br)cc2)NC(=O)NC1C (configuration not stated) | . | 6 | -1 | . | . | 7
Cc1ccc(CNC(=O)CSc2ccsc2[N+](=O)[O-])cc1 | -16 | 6 | 5 | 0 | 15 | 5
O=C(COc1ccccc1)Nc1sc2c(c1C(=O)NCc1cccnc1)CCCC2 | 59* | -1 | 5 | 0 | -25 | -9
Cc1ccc(OCC(=O)NCc2ccco2)c([N+](=O)[O-])n1 | 80* | -3 | -1 | -3 | 8 | 3
SMILES | Mcl1 Bid PPI | BCLXL inh | GLD-1 RNA inh | Bim-Mcl-1 | Mcl1 Noxa PPI | MCL1-BIM inh
CC(C)(C)c1ccc(OCC(O)CN2CCOCC2)cc1 (configuration not stated) | . | 5 | -3 | . | . | -3
CC(C)(C)c1ccc(C(=O)NCCC(=O)NNC(=O)COc2ccccc2F)cc1 | . | . | -7 | . | . | .
CC(=O)n1cc(Nc2ccc([N+](=O)[O-])cc2)c2ccccc21 | 20 | 5 | -3 | 0 | 65* | 9
CCOC(=O)c1nnc(-c2ccc(C)cc2)nc1Sc1ccc(Cl)cc1 | 55* | 2 | -7 | 1 | -9 | 8
COc1ccc(N(CC(=O)NCCSCc2ccccc2Cl)S(C)(=O)=O)cc1Cl | . | 1 | -8 | . | . | -1
COc1cccc(CC(=O)NC2CCCN(Cc3ccccc3F)C2)c1 (configuration not stated) | . | 3 | 2 | . | . | -5
Cc1ccc2c(c1)N/C(=C(\C=C(/Cl)[N+](=O)[O-])[N+](=O)[O-])N2 | 10 | 1 | -9 | 0 | 59* | 5
COc1ccc(C(=O)NC2CC2)cc1OC1CCN(C(C)CSC)CC1 (configuration not stated) | . | 31* | 15 | . | . | 27
CCOc1ccc(NC(=O)c2oc3ccccc3c2NC(=O)CC)cc1 | 78* | 1 | 7 | 0 | -11 | 5
Cc1nc2ccccc2[nH]c1=O | 59* | 5 | 6 | . | 12 | 8
O=[N+]([O-])c1ccc2c(c1)ncn2-c1ccccc1 | 82* | 3 | 3 | -1 | -16 | 14
COc1ccc(S(=O)(=O)N2CCCOC2CNC(=O)C(=O)NCc2ccccn2)cc1 (configuration not stated) | . | 2 | 3 | . | . | 2
Cn1c(O)c(C2=c3ccccc3=NC2=O)[nH]c1=S | -39 | 12 | 3 | 2 | 23 | 26
O=[N+]([O-])c1cc(Br)cc(C=Nc2ccc3c(c2)OCO3)c1O | 0 | 16 | -3 | . | 55* | 16
N#CC1=C2SCC(O)(c3ccccc3)N2C(=O)CC1c1cccs1 (configuration not stated) | -2 | 36* | 20 | -7 | 9 | 40
CS(=O)(=O)c1nc(S(=O)(=O)c2ccc(Cl)cc2)c(N2CCC(O)CC2)s1 | . | 4 | -1 | . | . | 3
CCOc1ccc(NC(=O)CC2C(=O)N(c3ccc(OC)cc3)C(=S)N2Cc2ccccn2)cc1 (configuration not stated) | 82* | 5 | 0 | 0 | 10 | 1
COc1cc(OC)c([N+](=O)[O-])cc1/C=N/NC(=O)c1ccncc1 | -5 | 5 | 0 | 7 | 71* | 14
Cc1cccc(NC(=O)CCN2CCOCC2)c1 | -19 | 0 | 6 | -1 | -19 | -3
COc1c(C)cc(Br)cc1C(=O)Nc1ccc(S(N)(=O)=O)cc1 | -31 | -1 | 5 | 44* | 7 | -1
Nc1nc(CSc2nc3ccccc3s2)nc(Nc2ccccc2)n1 | 14 | 6 | 11 | -5 | 73* | 4
COc1cc2cc3c(N)c(C(=O)Nc4sc(C)c(C)c4C#N)sc3nc2cc1OC | 66* | -2 | -2 | 5 | 98* | 14
O=C(NCC(c1ccco1)N1CCN(c2ccccc2)CC1)C(=O)NC1CC1 (configuration not stated) | . | 0 | 3 | . | . | 4
Nc1nc2ncc(C(=O)c3cc(Cl)cc(Cl)c3O)cc2s1 | -57 | 32* | -6 | . | 28 | 29
